High-throughput results from PubChem BioAssay.
FBW7 act – activators of human E3 ligase FBW7 | 650,000 tested, 0.13% active | Q969H0 | AID 1259310 | AlphaScreen FBW7–phospho-cyclin E peptide binding, activator screen | normalized activity (activation), % at 26.1 µM; in the data active = normalized activity above about 1.9%;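 note: purified mutant Fbw7 with reduced substrate affinity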
MITF inh – blocks human microphthalmia-associated transcription factor. O75030. AlphaScreen MITF homodimerization, bead proximity signal. inhibition, % at 2.6 µM. 650,000 tested, 0.91% active. AID 1259374; in the data active = inhibition above about 50%;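 note: 0% = vehicle wells with protein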
GPR151 ag – human GPR151 activation; PathHunter beta-arrestin GPR151 cells, luminescence; activation, % at 11.2 µM; 650,000 tested, 1% active; in the data active = activation above about 4.9%;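 note: 0% = median of compound wells and 100% = cells with positive control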
TEAD-YAP inh – TEAD-YAP interaction inhibition | HEK-TIYL cells, TEAD-Gal4/YAP UAS-luciferase luminescence | inhibition, % at 9.12 µM | 640,000 tested, 1.4% active | AID 1259422; in the data active = inhibition above about 32%;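 note: 0% = median of test compound wells and 100% = reference inhibitor wells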
Starred values were filed as active, the others as inactive. Compounds with a hit are over-represented: about 3.5% of the library has one in this group of screens.

SMILES	FBW7 act	MITF inh	GPR151 ag	TEAD-YAP inh
O=C(O)CNC(=O)c1cc2c3c(c1)C1C=CCC1C(c1ccc(F)cc1)N3CC1CC=CC21 (centres undefined)	-1	73*	-1	2
O=C(Cn1cnc2ccccc2c1=O)NCCC(=O)N1CCCc2ccccc21	0	9	0	6
CCC(=O)Nc1ccc(C(=O)COc2ccc(C(C)=O)cc2OC)cc1	0	-6	-1	-2
Cc1cc(C(=O)COc2ccc(S(=O)(=O)N3CCCC3)cc2[N+](=O)[O-])c(C)n1C1CC1	0	17	1	-1
Cc1cc(C(=O)CSc2nnc3ccccn23)c(C)n1C1CCCCC1	0	8	-2	60*
Cc1c(C(=O)Nc2ccc(Oc3ccccc3)cc2)sc2ncn(CC(=O)Nc3ccc(C(C)C)cc3)c(=O)c12	0	8	0	1
O=C(Nc1cccc(O)c1)c1ccc(N2C(=O)c3cccc([N+](=O)[O-])c3C2=O)cc1	0	15	-3	34*
CC(=O)c1cc(CN2CCc3c(cccc3NC(=O)c3ccncc3)C2)cs1	0	7	1	2
FC(F)(F)c1ccc(Cn2cnc3c(Nc4ccc(Oc5ccccc5)cc4)nc(-c4ccc(N5CCOCC5)nc4)nc32)cc1	0	0	1	3
COc1cccc(/C=N\NC(=O)c2ccco2)c1O	0	23	-3	-21
C(=N\Nc1ccccn1)/c1sc(N2CCCCC2)nc1-c1cccs1	0	5	-1	67*
COc1ccccc1NC(C)C(=O)N/N=C/c1cc([N+](=O)[O-])ccc1O (centres undefined)	-1	31	1	22
CC1CCCN(c2ncnc3c2cnn3-c2ccccc2)C1 (centres undefined)	0	-8	-1	84*
CCCNC(=O)CSc1nc(-c2ccco2)cc(C(F)(F)F)n1	0	3	0	10
O=C(Nc1c2c(nn1-c1ccc(Cl)cc1)CSC2)c1cc([N+](=O)[O-])ccc1Cl	0	7	1	6
Cc1[nH]n(-c2ccccc2)c(=O)c1C(=O)c1cccc(Br)c1	0	12	1	59*
Cc1cccc(N(CC(=O)Nc2ccc(S(=O)(=O)N3CCCCC3)cc2)S(C)(=O)=O)c1C	0	-1	0	3
N#C/C(=N/Nc1cccc(C(F)(F)F)c1)C(N)=S	0	-2	0	47*
CCN1C(=O)N(CC)C(NNC(N)=S)C1NNC(N)=S (centres undefined)	0	-9	1	90*
COc1cccc(C2NC(=S)NC(c3ccccc3)=C2C(C)=O)c1 (centres undefined)	0	1	1	50*
O=C(N/N=C/c1ccc(O)c(O)c1O)c1sc2ccccc2c1Cl	-1	61*	-1	-1
O=C(c1ccc(S(=O)(=O)c2ccc(Br)cc2)c([N+](=O)[O-])c1)N1CCCCCC1	0	15	1	35*
CCOc1ccc(NC(=O)C2CCN(C(=O)c3cc(OC)c(OC)c(OC)c3)CC2)cc1	0	6	2	6
Cn1c(/C(C#N)=C/c2ccccc2C(F)(F)F)nc2ccccc21	0	-12	0	9
Cc1cccc(N2C(=O)/C(=C\c3ccc(Br)s3)S(=O)(=O)C2c2cccc([N+](=O)[O-])c2)c1 (centres undefined)	0	15	2	-2
SMILES	FBW7 act	MITF inh	GPR151 ag	TEAD-YAP inh
COC(=O)c1ccccc1OC(=O)c1ccc2c(c1)C1C=CCC1C(C(=O)O)N2 (centres undefined)	0	68*	0	7
COc1ccc(NS(=O)(=O)c2ccc(/C=C/C(=O)N3CCc4ccccc4C3)cc2)cc1	0	5	-1	14
COC(=O)c1cccc(-n2c(C)cc(/C=C(\C#N)C(=O)Nc3ccc(OC)cc3)c2C)c1	0	-8	-1	53*
CC(O)(C#Cc1ccccc1)c1ccccc1 (centres undefined)	0	-9	0	-2
Cc1c(/C=C/C(=O)c2ccc(O)cc2)cnn1C	0	0	-1	51*
COc1ccc(C(C2C(=O)N(c3ccccc3)N=C2C)C2C(=O)N(c3ccccc3)N=C2C)cc1OC (centres undefined)	0	5	0	-16
CN1CCN(Cc2cc([N+](=O)[O-])c3cccnc3c2O)CC1	0	76*	0	7
COc1ccc(-c2cc(C3CC3)nc(SCC(=O)c3ccc(Br)cc3)c2C#N)cc1	0	7	-1	-2
CCCc1cc(N2CCC(C(N)=O)CC2)n2cnnc2n1	0	-6	1	-2
CCOc1ccc(C(=O)Nc2ccc(O)c(-c3nc4cc(C)ccc4o3)c2)cc1	0	5	-1	-2
Cc1ccc(C(=O)O)cc1NC(=O)Nc1ccc([N+](=O)[O-])cc1	0	5	2	10
CC(=O)Nc1ccc(NC(=S)NC(=O)c2cccc(Cl)c2)cc1	0	1	2	-23
C/C(=N\NC(=O)COc1ccccc1-c1ccccc1)c1ccc(O)cc1O	0	-31	2	59*
CCOc1ccccc1N1CCN(C(=O)c2cc(OC)c(OC)c(OC)c2)CC1	0	-4	1	64*
